According to PubChem BioAssay (EPA / NIEHS):
Active and inactive are the calls of the source. Rule for the calls, unless noted: active = hit-call score of the fitted dose curve at least 0.9, where 1 is the maximum; inconclusive = response in the unintended direction; inactive = score below 0.9.

read-out: matrix metalloproteinase-1 (MMP1), MMP1 (gene 4312); assay: LTEA_HepaRG_MMP1: Life Technologies and Expression Analysis (LTEA) Assay for matrix metalloproteinase-1 (MMP1) using HepaRG (AID 2283658; active = hit-call score of the fitted dose curve at least 0.9, where 1 is the maximum; inactive = score below 0.9); settings: mRNA level, 48 h; actives raise or lower the signal
How it was run: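 MMP1 transcript read by TaqMan qRT-PCR (Fluidigm array) after 48 h chemical exposure of HepaRG cells in serum-free induction medium. Eight-point half-log series, top 100 uM, 0.5% DMSO vehicle. Bidirectional curve fit against DMSO baseline.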

Row | Structure (SMILES) | outcome | AC50
1 | CCCCC(CC)CO (stereo not given) | inactive | –
2 | CCCCCCC(CCCCCCCCCCC(=O)OCC(COC(C)=O)OC(C)=O)OC(C)=O (stereo not given) | inactive | –
3 | CCCCCCCCCC[N+](C)(C)[O-] | inactive | –
4 | Cc1occc(=O)c1O | inactive | –
5 | CCC(C)N(C)C(=O)c1cc2ccccc2c(-c2ccccc2Cl)n1 (stereo not given) | inactive | –
6 | CN(C)CCCN1c2ccccc2Sc2ccc(Cl)cc21 | – | 84900 nM (active)

test system: Thyroperoxidase (TPO), gene 54314; assay: CCTE_Simmons_AUR_rTPO: CCTE's Amplex UltraRed Assay for Thyroperoxidase (TPO) Inhibition, Simmons Lab (AID 2283662); settings: not given;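 for AC50: potency for loss of signal meaning inhibition of peroxidase activity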
How it was run: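 Rat thyroid microsomal TPO + 25 uM AUR in 200 mM K phosphate; cpd 5 nM–87.5 uM [final], 8 conc, 0.5% DMSO; 300 uM H2O2 starts rxn; 37C dark 30 min; endpoint FI 544/590 nm; n=3.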

Row | Structure (SMILES) | AC50 | outcome
7 | O=C1c2c(O)cccc2Cc2cccc(O)c21 | 11900 nM (active) | –
8 | CCCCCCCCCCCCCCOS(=O)(=O)O | 43800 nM (active) | –
9 | Cc1cc(Cc2ccc(N)c(C)c2)ccc1N | 844 nM (active) | –
10 | S=c1[nH]c2ccccc2s1 | 433 nM (active) | –
11 | Nc1nc(=S)c2[nH]cnc2[nH]1 | 414 nM (active) | –
12 | Cc1occc(=O)c1O | 21700 nM (active) | –
13 | Cc1c(C)c2c(c(C)c1O)CCC(C)(COc1ccc(CC3SC(=O)NC3=O)cc1)O2 (stereo not given) | 1910 nM (active) | –
14 | CC1(C)C(=O)NC(=O)N1CO | – | inactive
15 | CC(C)NCC(O)c1ccc(O)c(O)c1 (stereo not given) | 616 nM (active) | –
